The record followed here is PubChem BioAssay (NCI).

Molecules are shown by their SMILES. This is part of a sample that, as a whole, favours compounds with a hit. Of some 83,000 tested, about 20% had one in any assay.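 Values shown are percent growth following 48 h exposure of cells in 96-well plates to a single concentration of compound; below 10 was considered active.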 Unmarked numbers belong to inactive results. Activity calls are given as the source filed them.

Experiment in all cases: NCI-60 one-dose screen, 48 h (100 = growth as untreated, 0 = no growth, -100 = all killed)
Common to all, as to settings: 10 µM unless noted

Assay [1] relates to SR leukemia.
The subject of assay [2] is RPMI-8226 leukemia.
Assay [3] relates to OVCAR-8 ovarian.
For assay [4], the system named is OVCAR-5 ovarian.
Assay [5] deals with OVCAR-4 ovarian.
Assay [6] deals with SK-OV-3 ovarian.
Assay [7] deals with IGROV1 ovarian.
Assay [8] concerns OVCAR-3 ovarian.
For assay [9], the system named is HS 578T breast.
The subject of assay [10] is NCI/ADR-RES ovarian.
Assay [11] relates to T-47D breast.
The test system of assay [12] is BT-549 breast.
Assay [13] relates to MDA-MB-435 melanoma.
In assay [14] the test system is SW-620 colon.
The test system of assay [15] is HCT-116 colon.
For assay [16], the system named is HCC-2998 colon.
Assay [17] has as its system KM12 colon.
Assay [18] relates to MCF7 breast.

Turning to `COC(=O)C(N)CSC(c1ccccc1)(c1ccccc1)c1ccccc1` (stereo unspecified), the growth in assay [1] was 7.6% (active); in [2], 30.9%; in [3], 36.8%; in assay [4] it was 33.3%; in [5], 79.8%; in [6], 19.4%. Besides, the growth in assay [7] is 28.6%; in [8] it was 20.7%; in [9], 21.5%; in [10], 68.4%; in assay [11], 23.9%; in assay [12] it was 54.6%. Moreover, the growth in assay [13] was -58.7% (active); in assay [14] it was 21.1%; in assay [15] it was 15.7%; in [16], 12.9%; in [17], 17.6%.

Consider `COC(=O)[C@]12CC[C@@H](C)[C@H](C)[C@@H]1C1=CC(=O)[C@@H]3[C@@]4(C)C[C@@H](OC(C)=O)[C@H](OC(C)=O)[C@@](C)(COC(C)=O)[C@@H]4C(=O)C[C@@]3(C)[C@]1(C)CC2`, for which the growth is 29.1% in assay [1]; 3.4% (active) in assay [2]; 10.4% in [3]; 84.4% in [4]; 60.4% in assay [5]; 76.4% in assay [6]. Also, the growth was 61.4% in [7]; 40.2% in assay [8]; 75.9% in [9]; 13.2% in assay [10]; 45.1% in assay [11]; 17.8% in [12]. The growth was 57.8% in assay [13]; 42.5% in assay [18]; 22.6% in assay [15]; 68.7% in [16]; 44.7% in assay [17].

As to `C=C(C)[C@@H]1CC[C@]2(C)[C@H](CC[C@@H]3[C@H]4[C@H]5OC[C@@]4(CCC5(C)C)CC[C@]32C)[C@@]1(C)CCCN`, the growth in assay [1] was -0.922% (active); in [2], 1.46% (active); in [3], 57.8%; in assay [4], 50.6%; in [5], 70.2%; in assay [6], 104%. Further, the growth in assay [7] was 54.3%; in assay [8], 76.6%; in assay [9] it was 109%; in assay [10], 73.8%; in [11], 23%; in assay [13], 49.2%. Also, the growth in assay [14] was -45.1% (active); in assay [18], 0.266% (active); in [15], 4.71% (active); in [16], -68.4% (active); in [17], 23.9%.

`COc1ccccc1CNc1nc(N)nc2[nH]c3ccc(O)cc3c12`: the growth in assay [1] was 4.16% (active); in assay [2], 48.8%; in assay [3], 53.7%; in assay [4], 76.4%; in [5], 80.2%; in assay [6] it was 73.4%. Besides, the growth in [7] was 50.9%; in assay [8] it was 44.6%; in assay [9], 59.2%; in [10] it was 82.6%; in assay [11], 32.1%; in assay [12], 62.8%. Besides, the growth was -27.6% (active) in [13]; 19.2% in assay [18]; 31% in assay [15]; 67% in [16]; 22.4% in assay [17].

As to `O=C1NC(c2ccc(Cl)c(Cl)c2)=C/C1=C\c1ccccc1`, the growth in assay [1] was 17.1%; in assay [2], 48.3%; in assay [3], 74.4%; in assay [4] it was 73.2%; in assay [5] it was -36.6% (active); in assay [6] it was 100%. The growth in assay [7] was 59.2%; in [8] it was 50.8%; in assay [9], 66.3%; in [10], 83.7%; in assay [11], 12.5%; in assay [12], 86.2%. For the same molecule, the growth in [13] is 86.6%; in [18], 63.1%; in assay [15], 26.5%; in assay [16] it was 103%; in assay [17], 89.2%.

Turning to `COc1cc2c(cc1-c1c(C)noc1C)ncc1nc(C3CC3)n([C@H](C)COC(F)F)c12`, the growth in assay [1] was 25.5%; in [2] it was 17.8%; in assay [3], 46.3%; in [4] it was 84.2%; in assay [5] it was 58.7%; in assay [6], 1.36% (active). Besides, the growth was 58.6% in [7]; 42% in [8]; 8.14% (active) in assay [9]; 40.1% in [10]; 32.7% in assay [11]; 71.6% in assay [12]. For the same molecule, the growth in assay [13] is 44.3%; in assay [18], 21.7%; in assay [15], 37%; in [16], 57.3%; in [17], 51.5%.

With `C=C1C(=O)O[C@H]2[C@H]1CC/C(Cn1cc(-c3ccc(OC)cc3)nn1)=C\CC[C@@]1(C)O[C@@H]21`, the growth in [1] was -10.8% (active); in assay [2], -33.3% (active); in [3], -51% (active); in assay [4] it was 17.2%; in assay [5] it was 27.4%; in [6], 120%. The growth is -51.1% (active) in [7]; -83.9% (active) in assay [8]; 75.6% in assay [9]; 24.7% in [10]; -71% (active) in assay [11]; 50% in assay [12]. For the same molecule, the growth is -26.9% (active) in [13]; -50.2% (active) in assay [14]; -83.6% (active) in [15]; 2.05% (active) in assay [16]; 65.5% in assay [17].

On to `NC1=NN(c2ccccc2)C(=O)/C1=C/c1ccc(Cl)cc1`, for which the growth in assay [1] is 94.2%; in [2], 94.8%; in assay [3], 99%; in [4], 98.1%; in [5], 109%; in assay [6], 96.3%. Further, the growth in [7] is 99.4%; in assay [8], 108%; in [9], 106%; in assay [10], 103%; in assay [11] it was 74.1%; in assay [12], 104%. Also, the growth is 105% in assay [13]; 96.6% in assay [18]; 100% in assay [15]; 109% in assay [16]; 103% in assay [17].
